Compound activity as filed in PubChem.
VDR inh – vitamin D3 receptor (human) inhibition; Potency, µM, inactives show max response, negative = inhibition, most hits filed as inhibitors; 400,000 tested, 0.93% active; VDR-SRC2-3 peptide fluorescence polarization, 2 h
Target sequence (P11473 whole entry, looked up): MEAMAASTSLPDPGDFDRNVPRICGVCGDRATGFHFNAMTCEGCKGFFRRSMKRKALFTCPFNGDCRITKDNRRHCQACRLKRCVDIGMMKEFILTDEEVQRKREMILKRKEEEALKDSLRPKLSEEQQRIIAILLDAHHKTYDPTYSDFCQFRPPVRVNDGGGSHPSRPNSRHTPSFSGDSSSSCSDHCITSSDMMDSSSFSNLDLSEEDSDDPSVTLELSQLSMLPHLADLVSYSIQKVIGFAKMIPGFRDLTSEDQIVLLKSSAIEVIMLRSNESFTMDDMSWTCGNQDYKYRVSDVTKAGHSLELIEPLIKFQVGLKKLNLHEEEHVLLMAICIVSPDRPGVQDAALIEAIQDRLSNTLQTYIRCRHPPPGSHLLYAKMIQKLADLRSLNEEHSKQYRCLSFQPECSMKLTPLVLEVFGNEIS
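VDR–SRC2-3 interaction, FP format. Cmpds 23 nl via pintool, brief spin, 2 h ambient incubation.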
DT40 TDP1 CPT – DT40-hTDP1 cell growth loss with CPT | 420,000 tested, 12% active | chicken DT40 Tdp1-/-;hTDP1 cells + 20 nM CPT, ATP luminescence, 48 h | Potency, µM (highest dose often 46.2 µM), for the others: at the top dose activity change, negative = growth inhibition, hits mostly inhibitors; further: nearly all actives have a fitted effect of over 55% in size
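Chicken DT40 Tdp1-/- cells complemented with human TDP1, 400 cells/well, exposed to compounds plus 20 nM camptothecin for at least 48 h at 37 C; viability read as ATP content by CellTiter-Glo luminescence.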
PLK1 PBD block – blocks phosphopeptide binding to human PLK1 polo-box domain; P53350; Plk1 PBD binding of FITC phosphopeptide, fluorescence polarization; Potency, µM, inactives show max response, negative = inhibition, hits mostly inhibitors; 360,000 tested, 2.8% active; AID 720504; further: series mostly up to about 57 µM; nearly all actives have a fitted effect of over 65% in size
GCN5L2 inh – blocks human GCN5L2 histone acetyltransferase | Q92830 | GCN5L2 HAT assay, ThioGlo1 CoA-SH fluorescence | Potency, µM (doses to about 58.9 µM), for the others: at the highest dose activity change, negative = inhibition, actives largely listed as inhibitors | 390,000 tested, 0.21% active | AID 504327
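Compounds, pin-transferred from DMSO stocks, meet 20nM GCN5L2 for 15 min before the reaction begins with H3(1-25) peptide (75uM) and acetyl-CoA (70uM). Thiol-reactive ThioGlo1 reports CoA release over 20 min at room temperature.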
TDP1 inh – TDP1 (human) enzyme inhibition | recombinant TDP1, AlphaScreen DNA substrate cleavage | 350,000 tested, 0.28% active | Potency, µM (titrated, usually from 130 µM), without a hit: at the top dose activity change, negative = inhibition, actives largely listed as inhibitors | AID 485290; further: nearly all actives have a fitted effect of over 40% in size
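Steps: enzyme plus compound, 15 min RT; add biotin/phosphotyrosine-FITC oligonucleotide (15 nM final), react 5 min; add donor/acceptor beads (10 ug/ml final), 10 min; read AlphaScreen. Tdp1 at 1 nM final.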
TDP1 cell noCPT – qHTS for Inhibitors of human tyrosyl-DNA phosphodiesterase 1 (TDP1): qHTS in cells in absence of CPT; DT40 Tdp1-/- hTDP1 cells, no CPT, ATP luminescence, 48 h; Potency, µM (titrated, usually from 46.2 µM), without a hit: top-dose activity change, negative = growth inhibition, hits mostly inhibitors; 420,000 tested, 15% active; further: nearly all actives have a fitted effect of over 55% in size
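DT40 Tdp1-/-;hTDP1 cells, no CPT (DMSO vehicle only), 400 cells/well; compounds pin-transferred; ≥48 hr, 37 °C; CellTiter-Glo 30 min RT dark, luminescence read.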
* marks the source's active call; other numbers are inactive results; ? = inconclusive; · = no result shown; [ ] = dose if it differs, or a comment. A selection: hits, their analogues and other compounds. The true share with any hit is near 18%. The call rests on the fitted dose curve; in most records, active means well fitted curve in the direction sought with a large enough effect; inconclusive means small, poorly fitted or top-dose-only effect, or another doubt; inactive means no such curve, though single readings can be large; an effect the other way counts as inactive or inconclusive. On the % scale 0 is the no-effect control and ±100 the full control effect; potency means the concentration at half of the fitted maximal effect.

SMILES	VDR inh	DT40 TDP1 CPT	PLK1 PBD block	GCN5L2 inh	TDP1 inh	TDP1 cell noCPT
CNc1ncnc2c1ncn2[C@@H]1O[C@H](COP(=O)(O)O)[C@@H](O)[C@H]1O	-11.9%	·	·	2.2%	6.1%	·
O=C(CN1C(=O)NC2(CCc3ccccc32)C1=O)NCc1cccc(C(F)(F)F)c1 (stereo not drawn)	-4.3%	-0.9%	4.9%	-1.9%	0.1%	-21.2%
COc1cccc(CCc2nc3ccccc3c(=O)n2N)c1	-28.4%	?	-10.8%	·	·	20.6µM*
Cc1cc(C)cc(NC(=O)CCc2nnc3n(CC(C)C)c(=O)c4ccccc4n23)c1	-2.6%	-19.3%	·	-0.7%	-3.9%	-24.0%
CCOC(=O)N1CCC(N2Cc3cccc(C(=O)NCc4ccc5c(c4)OCO5)c3C2=O)CC1	-1.8%	?	-14.5%	-10.2%	50.1µM*	?
O=S(=O)(c1ccc2c(c1)OCCCO2)N1CCNCC1	0.8%	10.0%	0.6%	-22.0%	2.1%	-14.5%
NC(=O)CC(NC(=O)c1ccccc1)c1ccc(NCc2ccccc2)c([N+](=O)[O-])c1 (stereo not drawn)	-1.5%	20.6µM*	-2.4%	-6.1%	6.2%	23.1µM*
O=C(CN1CCCc2ccccc21)NC(=O)NC1CCCCC1	-28.3%	?	26.7µM*	5.6%	6.3%	?
CC(O)(c1ccc(F)c(F)c1)c1nc(-c2cccc(C#N)c2)cs1 (stereo not drawn)	·	?	-10.2%	·	·	?
COC(=O)C1CCCCN1Cc1nc(N2CCCN(C(C)=O)CC2)c2ccccc2n1 (stereo not drawn)	·	22.7%[9.04 µM]	·	·	·	1.2%
Cc1sc2ccccc2[n+]1CC(=O)c1ccccc1	28.2µM*	?	21.2µM*	-1.3%	·	18.4µM*
C=CCNC(=S)NCC1COc2ccccc2O1 (stereo not drawn)	-14.5%	1.4%	-3.0%	3.0%	5.1%	?
CCOC(=O)c1c(C)[nH]c(C)c1S(=O)(=O)N1CCN(c2cc(Cl)ccc2C)CC1	7.1%	?	·	-0.5%	8.5%	?
COc1ccc(Nc2c3c(nc4ccccc24)CCCC3)cc1OC	-9.0%	?	-10.7%	-4.3%	8.6%	?
C[C@@H]1CC=C[C@H]2[C@H]1C(=O)N(Cc1ccccc1)[C@H]2c1cccc([N+](=O)[O-])c1	-11.2%	20.6µM*	-10.3%	11.4%	2.4%	23.1µM*
COc1ccccc1CN1CCCC2(CCN(S(C)(=O)=O)CC2)C1	0.5%	11.8%	·	-0.6%	·	-5.8%
Cc1cccc(CSc2nc3c(c(=O)[nH]2)C(c2cccc(O)c2)CC(=O)N3)c1 (stereo not drawn)	13.3%	?	·	1.2%	0.5%	-52.3%
COc1cc(OC)c(NC(=O)CCNS(=O)(=O)c2ccc3c(c2)CC(C)N3C(C)=O)cc1Cl (stereo not drawn)	2.1%	19.1%	-3.8%	-7.4%	2.8%	22.2%
CCOc1ccccc1NS(=O)(=O)c1ccc2c(c1)CC(C)N2C(=O)C1CC1 (stereo not drawn)	7.7%	?	·	-8.0%	-10.3%	14.6µM*
CCOC(=O)CSc1nc(N)nc(C)c1Cl	?	?	29.9µM*	-6.3%	0.0%	?
COc1ccc(CNC(=O)C2=CCN(S(=O)(=O)c3ccc(C)cc3)CC2)cc1	-16.0%	11.5%	?	-22.3%	·	-19.9%
CCN1C(=O)/C(=C2/Sc3ccccc3N2CC)S/C1=N\c1ncn[nH]1	-17.9%	?	6.3%	-15.5%	0.0%	23.1µM*
COc1cccc(OC2(C)CCN(Cc3cccn3-c3nccs3)C2)c1 (stereo not drawn)	·	23.1µM*	-4.8%	·	·	20.6µM*
COc1ccc(N2CCN(C(=O)c3cc4c(-c5ccc(Cl)cc5)nn(C)c4s3)CC2)cc1	-0.8%	?	-15.9%	0.2%	7.8%	16.4µM*
COCc1cc(CN2CCCC(C(=O)Nc3ccc(-c4ccco4)cc3)C2)ccc1OC (stereo not drawn)	-13.8%	?	-9.5%	-25.7%	7.1%[56.1 µM]	?
SMILES	VDR inh	DT40 TDP1 CPT	PLK1 PBD block	GCN5L2 inh	TDP1 inh	TDP1 cell noCPT
Cc1ccc(CNC(=O)c2sc3nc(C)cc(C)c3c2-n2cccc2)cc1	3.7%	-24.5%	·	-3.5%	-5.7%	?
Cc1cc2nc(-c3ccc(=O)[nH]c3)n(C)c2cc1C	0.5%	15.0%	0.7%	-6.7%	·	3.9%
CCCCCC(=O)NNC(=S)NC(=O)c1ccccc1[N+](=O)[O-]	?	?	-9.3%	-2.2%	0.0%	?
Cc1nn(-c2ccc(F)cc2)c(Cl)c1C(=O)NCC1CCCO1 (stereo not drawn)	89.1µM*	5.4%	-14.2%	2.3%	-0.1%	8.6%
Cc1ccccc1NC(=S)NCc1cccs1	4.0%	-6.4%	0.2%	0.7%	2.3%	?
COc1ccc(-n2c(=O)c3ccc(C(=O)NCc4ccc(C)cc4)cc3n(CC(=O)Nc3cccc(F)c3)c2=O)cc1	-3.9%	13µM*	·	-2.1%	0.0%	?
CCS(=O)(=O)Nc1ccc(C2=NN(C(=O)c3ccco3)C(c3cccs3)C2)cc1 (stereo not drawn)	-5.7%	?	-3.2%	-7.0%	6.1%	?
CCCCOC(=O)c1ccc(NC(=O)c2ccccc2OC)cc1	-24.6%	20.6µM*	0.4%	-11.3%	5.1%	?
Cc1ccc2nc3c(nc2c1C)CCCC3	-1.8%	0.7%	-7.8%	18.7%	·	-18.0%
CC(C)(C)c1ccc(C(=O)NCC(=O)N/N=C/c2ccccc2OCC(=O)O)cc1	6.6%	3.9%	-0.5%	-1.2%	-1.8%	3.2%
CN1CCN(CCc2ccc(Cl)c(Cl)c2)CC1	6.2%	?	·	1.7%	7.3%	29.9µM*
Cc1ccc(C)c(NC(=S)NCc2cccs2)c1	10.0%	?	-9.7%	0.6%	5.1%	29.1µM*
O=C(Nc1cccc(-c2nc3ccccc3[nH]2)c1)c1ccccn1	-7.1%	18.4µM*	-8.3%	-1.3%	10.1%	13µM*
CCCCCCC(=O)N1C/C=C\C(c2ccc(OC)cc2)N(Cc2ccc(F)cc2)C(=O)C1 (stereo not drawn)	?	?	-3.4%	-4.5%	5.6%	23.1µM*
CCOc1ccc(NC(=O)c2c(NC(=O)Cc3ccccc3)sc3c2CCCC3)cc1	-3.3%	?	·	-2.6%	1.9%	?
COc1cccc(C(=O)Nc2ccc(Cl)c(-c3nc4ccccc4[nH]3)c2)c1	0.5%	?	·	0.9%	5.7%	6.51µM*
CC#CCC(C)[C@H](O)/C=C/[C@@H]1[C@H]2C/C(=C/CCCC(=O)O)C[C@H]2C[C@H]1O (stereo partly drawn)	·	15.2%	·	·	·	-2.1%
CCOC(=O)c1c(C)n(C)c2ccc(OCC(O)CN3C(=O)c4ccccc4S3(=O)=O)cc12 (stereo not drawn)	-5.8%	16.4µM*	-12.8%	0.3%	-5.3%	16.4µM*
